Laboratory results published in PubChem BioAssay AID504336 (NMMLSC, 2011).
“And” between values parts separate entries of the source, which are not always exact repeats. Identical values can stand only once. The source made the active and inactive calls.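 The calls were made as follows: active = compounds whose GFP signal falls below 65% of the DMSO control level; inconclusive = fewer than 70 yeast cells counted in the well; inactive = the rest.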

Experiment: TOR branch reporter RPL19A-GFP response – cell-based, S. cerevisiae, third cherry pick, flow cytometry, confirmation (AID 504336);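 also: median GFP fluorescence of all gated yeast cells by flow cytometry; ratio of well median fluorescence to plate mean of DMSO wells with DMSO = 100%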
Details: S. cerevisiae RPL19A-GFP strain, 3 h, at 10 µM, stronger effect = lower value

GFP response relative to DMSO, inactive:
C=CCNc1ncnc2ccccc12 103%
CSc1ccccc1OCc1cc(C(=O)N2CCN(C)C(c3ccccc3)C2)no1 (centres undefined) 101%
Nc1ncnc(Nc2cc(Cl)cc(Cl)c2)c1[N+](=O)[O-] 102%
CNc1cccc2c1C(=O)c1ccccc1C2=O 102%
Cc1ccc(Nc2cc(=O)[nH]c(=O)[nH]2)cc1C 96.5%
CN1CCN(C(=O)c2cc(COc3ccc(F)cc3Cl)on2)CC1c1ccccc1 (centres undefined) 100%
O=c1cc(C(F)(F)F)[nH]c2c(OC(F)(F)F)cccc12 101%
Cc1nc(Nc2ccc(Br)cc2Br)c([N+](=O)[O-])c(=O)[nH]1 100%
COc1cccc2c(=O)c(C(=O)O)c[nH]c12 98.3%
C[n+]1cccc2c(Br)ccc([O-])c21 101%
COc1ccccc1Nc1nc(NCCO)nc(N)c1[N+](=O)[O-] 102%
Cc1cc(C)c2ccc(C(=O)O)nc2c1O 98.5%
Nc1[nH]c(=O)nc(Nc2ccccc2)c1N=O 101%
Cc1ccc2nc(-c3ccc(NC(=O)c4cccnc4)cc3)oc2c1 97.2%
O=C(N/N=C/c1ccccc1O)c1cccc2ccccc12 97%
Cc1ccc(C(=O)/C=C/Nc2cccc(O)c2)cc1 101%
Cc1cccc(N/C=C/C(=O)c2ccc(Cl)cc2)c1 99.6%
CC1=CN2C(=N)/C(=C/c3ccc([N+](=O)[O-])o3)C(=O)N=C2S1 240%
CC(=O)Nc1ccc(-c2nc3cc(Cl)ccc3o2)cc1 99.3%
C=CCNc1nc(N)c([N+](=O)[O-])c(Nc2ccccc2OC)n1 102%
COc1ccc(OC)c2c(=O)cc(C(=O)O)[nH]c12 92.3%
COc1ccc(OC)c2c(C)cc(C)nc12 98.5%
CC(=O)Nn1cnc2c(c1=O)C1(CCCC1)Cc1ccccc1-2 99.3%
O=C(Nc1ccccc1)ON=C1c2ccccc2-c2ccccc21 92.3%
CCN(CC)C(=O)Oc1cc(=O)n(C)c2ccccc12 99.8%
CC(=O)C(CC(=O)N1CCCC1)C(=O)Nc1ccc(Cl)cc1 (centres undefined) 102%
COc1ccc(OC)c(Nc2nc(NCCC(C)C)nc(N)c2[N+](=O)[O-])c1 103%
O=C(O)CCCCCNc1ncnc2ccc(Br)cc12 99.8%
CC(=O)Nc1ccc(-c2nc3ccccc3o2)cc1 99.6%
OCCN1CCN(c2ncnc3ccc(Br)cc23)CC1 102%
COc1cc(OC)cc(C(=O)Nc2ccc(-c3nc4ccccc4o3)cc2)c1 103%
COc1ccccc1Nc1nc(NCCCN(C)C)nc(N)c1[N+](=O)[O-] 99.1%
O=C(/C=C/Nc1cccc(O)c1)c1ccccc1 98.8%
CN(C)CCCNc1cc(O)c2ncccc2c1 103%
N#Cc1c(N)nc(N)nc1Nc1ccc(Br)cc1 99.6%
COCC(C)NC(=O)CCS(=O)(=O)c1nc(-c2ccc(OC)cc2)cc(C(F)(F)F)n1 (centres undefined) 98.3% and 102%
CCC(=O)Nn1cnc2c(c1=O)C1(CCCCC1)Cc1ccccc1-2 103%
CC(=O)NC(C)c1cc(Cl)c2cccnc2c1O (centres undefined) 99.1%
COc1cccc(N/C=C/C(=O)c2ccc(C)cc2)c1 103%
